# HT1080 IDH1KD tx – qHTS for induction of synthetic lethality in tumor cells producing 2HG: qHTS for the HT-1080-IDH1KD cell line; hit rate 2% among 360,000; AID 686971, 2013; Potency, µM (titrated, usually from 46.1 µM), without a hit: at the highest dose activity, negative = toxicity, hits mostly cytotoxic; HT-1080 IDH1 knockdown viability, ATP luminescence, 48 h;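 further: potency means the concentration at half of the fitted maximal effect; 0% = DMSO wells and -100% = cell-free medium wells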
#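 Assay cells: HT-1080 with IDH1 knockdown, 750 per well, RPMI/5% FBS. Exposure: 48 h at 37 °C following 2 h pre-incubation. Read: CellTiter-Glo luminescence; fitted concentration-response, curve class assigned.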
# TDP1 cell CPT – qHTS for Inhibitors of human tyrosyl-DNA phosphodiesterase 1 (TDP1): qHTS in cells in presence of CPT; chicken DT40 Tdp1-/-;hTDP1 cells + 20 nM CPT, ATP luminescence, 48 h; Potency, µM (top dose mostly 46.2 µM), inactives show top-dose activity change, negative = growth inhibition, hits mostly inhibitors; hit rate 12% among 420,000; further: potency means the concentration at half of the fitted maximal effect; nearly all actives have a fitted effect of over 55% in size
#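 Chicken DT40 Tdp1-/- cells stably complemented with human TDP1 were seeded at 400 cells/well in medium containing 20 nM camptothecin, exposed to pin-transferred compounds, and grown at 37 °C for at least 48 hr. Viability was read as ATP luminescence.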
# HT1080-NT tox – qHTS for induction of synthetic lethality in tumor cells producing 2HG: qHTS for the HT-1080-NT fibrosarcoma cell line; HT-1080-NT fibrosarcoma viability, CellTiter-Glo ATP luminescence, 48 h; AID 686970, 2013; hit rate 1.6% among 360,000; Potency, µM (highest dose often 46.1 µM), for the others: at the highest dose activity, negative = less viability, actives largely listed as cytotoxic;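 further: NT is the 2HG producing partner of a matched IDH1 knockdown line; potency means the concentration at half of the fitted maximal effect; 0% = DMSO-treated cells and -100% = media-only wells without cells; nearly all actives have a fitted effect of over 55% in size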
#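 HT-1080-NT; 750 cells/well; 5% FBS RPMI; 48 h compound, 37 degrees C; CellTiter-Glo luminescence; curve fitting and curve-class assignment.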
# IL-1B inflam inh – qHTS for Inhibitors of Inflammasome Signaling: IL-1-beta AlphaLISA Primary Screen. AID 743279, 2014. hit rate 4.7% among 360,000. activity change, % at 57.5 µM. THP-1 LPS/ATP IL-1B secretion, AlphaLISA, 16 h; hits give low values; in the data active means activity change below about -50%; inconclusive means mostly about -30% to -49%
#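 Secreted IL-1B measured by AlphaLISA bead assay after 16 h compound exposure of THP-1 cells; compounds (final up to 57.5 uM) added 1 h before LPS (250 ng/mL) and ATP (1.25 mM) stimulation; lower signal means less secretion.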
# TDP1 cell noCPT – qHTS for Inhibitors of human tyrosyl-DNA phosphodiesterase 1 (TDP1): qHTS in cells in absence of CPT. DT40 Tdp1-/- hTDP1 cells, no CPT, ATP luminescence, 48 h. Potency, µM (series often up to 46.2 µM), for inactives: at the top dose activity change, negative = growth inhibition, usual class: inhibitors. hit rate 15% among 420,000; further: potency means the concentration at half of the fitted maximal effect; nearly all actives have a fitted effect of over 55% in size
#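 Cells were dispensed at 400 per well, compounds added by pin tool, plates incubated ≥48 hr at 37 °C, then CellTiter-Glo added for 30 min at room temperature before luminescence reading. Line: DT40 Tdp1-/- complemented with hTDP1; camptothecin omitted.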
# * hit, by the source's call; u = inconclusive; x = no result given; [ ] = another dose, or the depositor's remark. Rows were chosen to be rich in hits. Some 19% of all compounds tested hit in one or more screens of this group. Unless noted, the call rests on the fitted dose curve; in most records, active means well fitted curve in the direction sought with a large enough effect; inconclusive means small, poorly fitted or top-dose-only effect, or another doubt; inactive means no such curve, though single readings can be large; an effect the other way counts as inactive or inconclusive. Unless noted, on the % scale 0 is the no-effect control and ±100 the full control effect.
SMILES,HT1080 IDH1KD tx,TDP1 cell CPT,HT1080-NT tox,IL-1B inflam inh,TDP1 cell noCPT
O=C(Nc1cc(Cl)ccc1-n1cncn1)c1cc(F)c(F)c(F)c1F,-1.0%,0.1%,1.4%,-93.3*,-28.8%
CCOc1cc(C2c3c(n[nH]c3C)C(=O)N2c2ccc(Br)cc2)ccc1O (stereo not drawn),-7.4%,-16.2%,-19.2%,u,-23.4%
C/C(=N\NC(=O)CSCc1ccc([N+](=O)[O-])cc1)c1ccccc1O,-19.5%,5.17µM*,-5.2%,24.2,3.66µM*
COc1ccc(NC(=O)N2CC[C@@]3(CCCN(C(=O)c4cccn4C)C3)C2)cc1,x,1.4%,x,x,-10.3%
COC(=O)C1=CN(c2ccc(F)cc2)C(N)=C(C#N)C1c1ccc(-c2ccccc2)cc1 (stereo not drawn),10.3µM*,7.31µM*,10.3µM*,-17.9,5.8µM*
C=CCOc1c(Br)cc(/C=N/n2c(CC)n[nH]c2=S)cc1Br,-16.6%,u,u,-8.4,u
CCc1cccc(NS(=O)(=O)c2ccc(-n3cccn3)cc2)c1,-22.1%,16.4µM*,u,-11.1,20.6µM*
CCCCCC(=O)Nc1ccc(S(=O)(=O)NC2=NCCCCC2)cc1,2.3%,-23.1%,4.9%,0.9,13.0%
CCOC(=O)c1sc(NC(=O)c2ccc3ncsc3c2)nc1C,u,-1.2%,-24.9%,-18.5,-17.4%
O=C(OCc1c(-c2ccccc2)ncc2ccccc12)c1ccccc1C(F)(F)F,u,1.03µM*,u,-2.0,u
O=C(Nc1nc2nc(-c3ccccc3)cc(-c3ccccc3)n2n1)c1ccco1,25.9µM*,23.1µM*,u,-3.5,23.1µM*
c1ccc(-c2ccc3ccccc3n2)cc1,5.0%,4.8%,0.9%,4.3,-12.0%
CCOC(=O)C1CCCN(S(=O)(=O)c2ccc(S(=O)(=O)N3CCCC3)cc2)C1 (stereo not drawn),-1.4%,4.61µM*,0.3%,0.0,3.66µM*
CC(=O)Nc1cccc(-c2cc(-c3c(Cl)cccc3Cl)no2)c1,1.5%,u,-0.6%,u,u
CN(CC(=O)Nc1ccccc1Cl)C(=O)c1ccc(N2CCCCCC2)c([N+](=O)[O-])c1,0.4%,23.1µM*,-5.2%[9.24 µM],u,18.4µM*
CCOC(=O)N1CCN(C(=O)c2ccc3c(=O)n(-c4cc(OC)ccc4OC)c(=S)[nH]c3c2)CC1,0.2%,-4.1%,-2.9%,42.4,13.3%
N#C/C(=C\c1cccc(F)c1)c1nc(-c2cc3ccccc3oc2=O)cs1,x,-2.4%,x,x,-8.3%
CCOc1cc(NC(=O)C2CC2)c(OCC)cc1NC(=O)c1ccccn1,9.9%,18.4µM*,12.5%,-12.2,18.4µM*
CC(=O)N[C@@H](Cc1c[nH]c2ccccc12)C(=O)OCC(=O)Nc1ccc2c(c1)OCO2,-9.0%,u,-14.6%,0.5,u
CCOC(=O)Nc1nc(-c2ccccc2)c(C(=O)c2ccccc2)s1,0.581µM*,0.581µM*,0.581µM*,46.5,0.651µM*
CCOc1cc(C2CC(=O)Nc3c2c(=O)nc(SCc2cccc(Cl)c2)n3C)ccc1O (stereo not drawn),x,u,x,x,8.2µM*
Cc1ccc(Cl)cc1NC(=O)CSCc1cnn(-c2ccccc2)c1-n1cccc1,x,16.4µM*,x,x,16.4µM*
Cc1ccc(S(=O)(=O)N2C[C@H]3C(=O)C[C@@H](c4ccccc4)N(S(=O)(=O)c4ccc(C)cc4)[C@H]3C[C@H]2c2ccc(Cl)cc2)cc1,-7.5%,-0.6%,0.6%,34.1,-23.3%
Cc1ccc(S(=O)(=O)n2ccc3c2CCCC3=O)cc1,0.1%,u,8.3%,-29.6,20.6µM*

# Compound activity as filed in PubChem.
